The record followed here is PubChem BioAssay AID504682 (Southern Research Specialized Biocontainment Screening …, 2011).

Results with a measured potency or affinity are listed apart. The source made the active and inactive calls. How the calls were made is not given here.

The nature of the assay: cytotoxicity control, cell-based, set 2 (AID 504682). As to conditions: HepG2 cytotoxicity; series mostly up to 50 µM; viability: at the top concentration.
What is called viability is a read-out of living cells in per cent, often relative to untreated cells. `COC(=O)CCc1nc2c(C#N)c(-c3ccc(Cl)cc3)ccn2n1`: the “viability” value is 98.8% (inactive).

For `COc1cc(NC(=O)C/C(C)=N/NC(=O)c2ccccn2)c(OC)cc1Cl`, the “viability” value is 80% (inactive).

As to `CC(=NCc1ccc2c(c1)OCO2)C1=C(O)c2ccccc2C1=O`, the “viability” value was 97.2% (inactive).

As for `Cc1nc(SCC(=O)NC2CCCCC2)[nH]c(=O)c1C`, the “viability” value was 101% (inactive).

In the case of `CCn1c2ccccc2c2cc(NC(=O)CSc3nc(C)cc(=O)[nH]3)ccc21`, the “viability” value was 83.2% (inactive).

As to `CCSc1nc(C)c(C)c(=O)[nH]1`, the “viability” value is 101% (inactive).

For the molecule `CCSc1nc2ccccc2c(=O)[nH]1`, the “viability” value was 103% (inactive).

As for `Cc1[nH]c(=S)[nH]c(=O)c1C`, the “viability” value is 95.4% (inactive).

In the case of `Cc1cc(=O)[nH]c(=S)[nH]1`, the “viability” value was 101% (inactive).

`O=C(CSc1nccc(=O)[nH]1)Nc1ccc(Oc2ccccc2)cc1`: the “viability” value was 96.8% (inactive).

On to `Cc1nc(SCC(N)=O)[nH]c(=O)c1C`, for which the “viability” value is 99.5% (inactive).

In the case of `COC(=O)C1CC(=O)N(c2ccc(OCc3ccccc3Cl)cc2)C1` (centres undefined), the “viability” value is 96.1% (inactive).

In the case of `CCc1ccc(/C=C2/C(=O)N(C)C(=S)N2CC(=O)OC)s1`, the “viability” value was 80% (inactive).

With `O=C1C(Br)=Cc2cccc3cccc1c23`, the “viability” value is 92.1% (inactive).

On to `Cc1c[nH]c(=S)[nH]c1=O`, for which the “viability” value was 105% (inactive).

As for `Cc1ccc(NC(=O)C2C3/C=C\CCCCC32)cc1C` (centres undefined), the “viability” value was 101% (inactive).

Take `O=C(CSc1nc2ccccc2c(=O)[nH]1)NC1CCCCC1`: the “viability” value was 103% (inactive).

For the molecule `Cc1cc(=O)[nH]c(SCC(=O)Nc2ccccc2)n1`, the “viability” value was 92.8% (inactive).

As for `CCOC(=O)CNC(=O)[C@H](Cc1ccccc1)NC(=O)OCc1ccccc1`, the “viability” value is 98.7% (inactive).

`CCOC(=O)COn1c2c(c3c4no[n+]([O-])c4ccc31)CCCC2`: the “viability” value was 90.6% (inactive).

In the case of `O=C(/C=C/c1ccccc1)N1CCN(CCN2C(=O)c3cccc4cccc(c34)C2=O)CC1`, the “viability” value is 96.5% (inactive).

As to `Cc1ccc(NC(=O)COC(=O)CCc2c[nH]c3ccccc23)cc1[N+](=O)[O-]`, the “viability” value is 97.8% (inactive).

Turning to `O=C(CSc1nc(O)cc(=O)[nH]1)Nc1ccccc1`, the “viability” value is 94.9% (inactive).

`CN(C(=O)CSc1nc2ccccc2c(=O)[nH]1)C1CCCCC1`: the “viability” value was 88.6% (inactive).

`CCOC1OC(=O)C(Cl)=C1Nc1ccccc1C` (centres undefined): the “viability” value is 95.3% (inactive).

For `CC[N+](C)(CC)CCCCOc1ccc2c(c1)C(=O)c1cc(OCCCC[N+](C)(CC)CC)ccc1-2`, the “viability” value is 87% (inactive).

For the molecule `COC(=O)C(C)Oc1ccc(Cc2ncc(C(F)(F)F)cc2Cl)cc1` (centres undefined), the “viability” value is 97.9% (inactive).

Turning to `CCOC(=O)CSc1nc(C)c(C)c(=O)[nH]1`, the “viability” value is 103% (inactive).

As to `COC(=O)c1ccc(CNc2c(N3CCCC3)c(=O)c2=O)cc1`, the “viability” value was 97.2% (inactive).

As to `CCOC(=O)COc1ccc(/C=C2\NC(=S)N(CC)C2=O)cc1`, the “viability” value was 99.4% (inactive).

For `COC(=O)C(C)Oc1ccc(-c2nccc(-c3ccccn3)n2)cc1` (centres undefined), the “viability” value is 92.1% (inactive).

`O=C(CSc1ccccn1)NC1CCCCC1`: the “viability” value was 121% (inactive).

On to `O=C(CSc1ncccn1)NC1CCCCC1`, for which the “viability” value is 91.5% (inactive).

In the case of `O=C(CSc1nc2ccccc2c(=O)[nH]1)NCc1ccc(Cl)cc1`, the “viability” value was 89.5% (inactive).

`CCOC(=O)C(C)Sc1ncnc2c1nnn2-c1ccc(F)cc1` (centres undefined): the “viability” value is 88.7% (inactive).

For the molecule `Cc1nc(SCc2ccccc2Cl)[nH]c(=O)c1C`, the “viability” value is 100% (inactive).

Regarding `Cc1nc(SCC(=O)N(C)c2ccccc2)[nH]c(=O)c1C`, the “viability” value was 108% (inactive).

Consider `O=C(CSc1nccc(=O)[nH]1)Nc1ccc(N2CCOCC2)cc1`, for which the “viability” value was 90% (inactive).

For the molecule `O=c1[nH]c(=S)[nH]c2ccccc12`, the “viability” value is 96.8% (inactive).
